The values below come from PubChem BioAssay AID1568 (National Center for Advancing Translational Sciences (NCATS), 2009).

Molecules are shown by their SMILES. Inconclusive results are not listed. Entries that show only a call come without a potency. Active and inactive are the calls of the source. The call rests on the fitted dose curve; in most records, active means well fitted curve in the direction sought with a large enough effect; inconclusive means small, poorly fitted or top-dose-only effect, or effect the other way, or another doubt; inactive means no such curve, though single readings can be large or run the other way.

The nature of this assay: Cell Viability Secondary Assay to Characterize qHTS Inhibitors of the Interaction of Thyroid Hormone Receptor and Steroid Receptor Coregulator 2. To be noted: cell viability counter-screen, qHTS titration; series mostly up to 29.9 µM. The procedure, abridged:
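WRO human follicular thyroid carcinoma cells stably expressing TRbeta and a TRE-luciferase reporter, treated with compounds plus 100nM T3 (final) for 16 h at 37 C. Viability read as ATP content by CellTiter-Glo luminescence.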
With `COc1ccc(-c2nc(CS(=O)CC(=O)NCc3ccccn3)c(C)o2)cc1` (centres undefined), the Potency result was “inactive”.
To `O=C(O)/C=C/C(=O)Nc1ccc(OC(F)(F)F)cc1Br` belongs “inactive”; to `CCC(C)NC(=O)COC(=O)c1csc2c1CCCC2` (centres undefined), “inactive”.
To `COc1cc(C(c2c(C)[nH][nH]c2=O)c2c(C)[nH][nH]c2=O)ccc1OC(=O)c1cccc(C)c1` belongs “inactive”.
As to `COc1ccc2ccc3c(c2c1)N=CC1(O3)N(C)c2ccccc2C1(C)C` (centres undefined), the Potency result was “inactive”.
With `O=C(NNc1cc(N2CCOCC2)nc(N2CCOCC2)n1)c1ccc([N+](=O)[O-])cc1`, the Potency entry was “inactive”.
To `Cn1c(=O)[nH]c2nnc(-c3ccc(Cl)c(Cl)c3)nc2c1=O` belongs “inactive”.
The same measure for `CC1=NN(Cc2ccccc2)C(=O)C1`: “inactive”.
To `CCOc1cc(N2CCOCC2)c(OCC)cc1NC(C)C(=O)N1CCN(CC)CC1` (centres undefined) belongs “inactive”.
On to `CCOC(=O)C(NC(=O)Nc1ccc(O)cc1)(c1ccccc1)C(F)(F)F` (centres undefined), for which the Potency entry was “inactive”.
To `COC(=O)c1ccccc1-c1ccc(C(c2c(C)[nH][nH]c2=O)c2c(C)[nH][nH]c2=O)o1` belongs “inactive”; to `Cn1c(CCN2CCCCC2)nc2cc(NS(=O)(=O)c3ccc(Cl)cc3)ccc21`, “inactive”.
The same measure for `O=C(O)C1C2C=CC(O2)C1C(=O)Nc1ccc(S(=O)(=O)N2CCc3ccccc32)cc1` (centres undefined): “inactive”.
To `CS(=O)(=O)c1ccc(C(=O)OCC(=O)NC(=O)C2CCCCC2)cc1[N+](=O)[O-]` belongs “inactive”; to `CCCCCCN=CC1=C(O)CC(C)(C)CC1=O`, “inactive”.
Take `Cn1cc(/C=C2\SC(=S)N(NC(=O)c3ccccc3)C2=O)c2ccccc21`: the Potency entry is “inactive”.
For `Cc1c(C#N)c(O)n(CCO)c(=O)c1N=Nc1ccc2c(c1)COC2=O`, the Potency entry is “inactive”.
`CC1(C)C(N(O)C(=O)Nc2ccc(Cl)cc2)N(c2ccc(Cl)cc2)C(=O)N1CC(=O)NN` (centres undefined): the Potency result was “inactive”.
As for `Cc1ccc(OC(=S)Nc2ccc(O)cc2)cc1`, the Potency result was “inactive”.
The same measure for `COc1cc(C(c2c(C)[nH][nH]c2=O)c2c(C)[nH][nH]c2=O)ccc1OC(=O)c1ccccc1OC`: “inactive”; for `Nc1cnccc1C(=O)O`: “inactive”; for `COc1ccc(CN2C(=O)Cc3c2nc(N)c2c(N)nc(N4CCCCC4)c(C#N)c32)cc1`: “inactive”.
To `Oc1ccc2ccccc2c1C=NC12CN3CCN(CN(C3)C1)C2` belongs “inactive”; to `Cc1nc2c3cc(F)ccc3n(Cc3ccccc3F)c2s1`, “inactive”; to `C=CC(=O)OCCOc1ccccc1`, “inactive”.
The same measure for `CC1=NN(c2ccc(F)cc2)C(=O)C1C(c1cccc(O)c1)c1c(C)[nH]n(-c2ccc(F)cc2)c1=O` (centres undefined): “inactive”; for `N#Cc1c(NC(=O)c2ccccc2Cl)n(Cc2ccccc2)c2nc3ccccc3nc12`: “inactive”.
For `Cc1cc(N=Cc2c(O)ccc3ccccc23)no1`, the Potency result is “inactive”.
The same measure for `O=C(O)/C=C/C(=O)Nc1ccc(SC(F)(F)C(F)(F)C(F)(F)F)cc1`: “inactive”; for `C=CCNC(=O)/C(C#N)=C/c1c(C)nn(-c2ccc(Cl)cc2)c1Cl`: “inactive”.
As to `CCSc1ncc(Cl)c(C(=O)Nc2nc3ccc(OC)cc3s2)n1`, the Potency result was “inactive”.
For the compound `Cc1cc2ccccc2n1CCNC(=O)C(C)Oc1ccccc1` (centres undefined), the Potency result is “inactive”.
To `CN(CCO)c1nc(N)c2c(N)nc3c(c2c1C#N)CC(=O)N3C1CCCC1` belongs “inactive”; to `CN(C)c1cc(Cl)c2nonc2c1N`, “inactive”; to `Cc1ccc(-c2nc(S(=O)(=O)c3ccc(F)cc3)c(SCC(=O)NCC3CCCO3)o2)cc1` (centres undefined), “inactive”.
To `Nc1cc(-c2ccncc2)c[nH]c1=O` belongs “inactive”; to `C=CCSc1nnc2n(-c3ccccc3OC)c(=O)c3c4c(sc3n12)CCC4`, “inactive”.
The same measure for `Cc1nc2ccccc2n2c(O)c(CC(=O)O)cc12`: “inactive”; for `CCc1ccc2c(c1)c1nc(C)sc1n2CC`: “inactive”.
